Laboratory results from PubChem BioAssay (Tox21).
Several values for one entry are separate records, joined by “and”; a condition that tells them apart may be missing. Identical values can stand only once. Records with an inconclusive call do not appear. More than one record can exist for a structure, and the calls need not agree. Activity calls are given as the source filed them. Calls follow the shape of the dose curve; as a rule, active = well fitted inhibition curve with a large enough effect in the repeat runs; inconclusive = weak or mixed curves; inactive = no such curve, though single readings can be large or run the other way.

biological target: Cytochrome P450 1A2 (Homo sapiens) (UniProt P05177); test: Cytochrome P450 Family 1 Subfamily A Member 2 (CYP1A2) small molecule antagonists: luciferase reporter qHTS assay (AID 1671199); conditions: P450-Glo CYP1A2 enzyme, luciferin luminescence, 1 h; series mostly up to 115 µM; also: nearly all actives have a fitted effect of over 50% in size
Sequence (P05177 whole entry, looked up): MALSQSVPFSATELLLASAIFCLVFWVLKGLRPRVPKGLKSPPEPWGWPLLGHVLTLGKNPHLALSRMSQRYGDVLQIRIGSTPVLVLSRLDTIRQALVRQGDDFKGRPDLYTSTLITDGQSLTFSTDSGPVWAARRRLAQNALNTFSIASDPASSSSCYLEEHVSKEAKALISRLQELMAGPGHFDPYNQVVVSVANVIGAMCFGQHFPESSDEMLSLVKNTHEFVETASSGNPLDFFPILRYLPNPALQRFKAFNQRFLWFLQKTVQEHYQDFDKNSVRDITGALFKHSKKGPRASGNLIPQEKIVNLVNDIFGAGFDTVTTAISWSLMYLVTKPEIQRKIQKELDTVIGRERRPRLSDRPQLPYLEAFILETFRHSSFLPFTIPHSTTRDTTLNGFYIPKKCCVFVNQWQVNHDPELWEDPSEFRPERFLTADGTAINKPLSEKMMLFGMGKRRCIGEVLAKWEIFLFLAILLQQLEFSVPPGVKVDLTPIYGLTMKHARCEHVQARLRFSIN
Summary of the method: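 Steps: enzyme-substrate mix dispensed; test compounds and furafylline control pinned in; 10 min room temperature; NADPH regeneration solution added, 1 h; reaction stopped with luciferin detection reagent; luminescence read after 20 min.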
Potency is read from the fitted curve at half-maximal effect.

| SMILES | Potency |
| --- | --- |
| Nc1ccccc1N | 2.58 µM (active) and 13.8 µM (active) |
| Cn1cnc([N+](=O)[O-])c1Sc1ncnc2nc[nH]c12 | inactive |
| Cc1ccc(C)c(O)c1C | 28.1 µM (active) and 28.3 µM (active) |
| c1ccc2c(c1)c1cccc3ccc4cccc2c4c31 | 112 nM (active) and 20 nM (active) |
| OC[C@H]1O[C@@H]2O[C@H]3[C@H](O)[C@@H](O)[C@@H](O[C@H]4[C@H](O)[C@@H](O)[C@@H](O[C@H]5[C@H](O)[C@@H](O)[C@@H](O[C@H]6[C@H](O)[C@@H](O)[C@@H](O[C@H]7[C@H](O)[C@@H](O)[C@@H](O[C@H]8[C@H](O)[C@@H](O)[C@@H](O[C@H]1[C@H](O)[C@H]2O)O[C@@H]8CO)O[C@@H]7CO)O[C@@H]6CO)O[C@@H]5CO)O[C@@H]4CO)O[C@@H]3CO | inactive |
| NNc1ccc(C(=O)O)cc1 | 32.1 µM (active) and 32 µM (active) |
| O=c1oc(=O)c2cc3c(=O)oc(=O)c3cc12 | inactive |
| CCC(C)OC(=O)c1ccc(O)cc1 (configuration not stated) | 20.1 µM (active) and 35.6 µM (active) |
| O=[N+]([O-])c1ccc2c(c1)Cc1ccccc1-2 | 2 µM (active) and 8.94 µM (active) |
| O=C1c2cccc(O)c2C(=O)c2c(O)cccc21 | 9.03 µM (active) and 6.45 µM (active) |
| O=C(/C=C/C=C/c1ccc2c(c1)OCO2)N1CCCCC1 | 28.3 µM (active) and 22.4 µM (active) |
| O=C=Nc1ccc(Cc2ccc(N=C=O)cc2)cc1 | inactive |
| C#C[C@]1(O)CC[C@H]2[C@@H]3CCC4=Cc5oncc5C[C@]4(C)[C@H]3CC[C@@]21C | inactive |
| COc1cc([C@@H]2c3cc4c(cc3[C@H](O)[C@H]3COC(=O)[C@H]23)OCO4)cc(OC)c1OC | 35.6 µM (active) |
| Brc1cc(Oc2cc(Br)c(Br)c(Br)c2Br)c(Br)c(Br)c1Br | inactive |
| CC(C)(C)NC(=O)[C@H]1CC[C@H]2[C@@H]3CC[C@H]4NC(=O)C=C[C@]4(C)[C@H]3CC[C@]12C | inactive |
| CCCC(=O)O | inactive |
| CN(C)CCN(Cc1cccs1)c1ccccn1 | inactive and 27.5 µM (active) |
| Oc1ccc(O)cc1 | inactive |
| c1ccc2sc(SSN3CCOCC3)nc2c1 | 20 µM (active) and 22.4 µM (active) |
| Cc1[nH]c(=O)c(C#N)cc1-c1ccncc1 | 56.4 µM (active) and inactive |
| c1ccc2c(c1)Oc1ccccc1S2 | 12.8 µM (active) and 8.94 µM (active) |
| Nc1ncn([C@@H]2O[C@H](CO)[C@@H](O)[C@H]2O)c(=O)n1 | inactive |
| CC(CCC(=O)O)(c1ccc(O)cc1)c1ccc(O)cc1 | inactive |
| c1cc(-c2ccncc2)ccn1 | 40.3 µM (active) and 35.6 µM (active) |
| COC(=O)C1=C(C)NC(C)=C(C(=O)OCCN(C)Cc2ccccc2)C1c1cccc([N+](=O)[O-])c1 (configuration not stated) | inactive |
| Cc1ccc(C(=O)c2cc(O)c(O)c([N+](=O)[O-])c2)cc1 | inactive |
